Results reported in the supplement of paper PMC10849652.
Of roughly 8,800 targets only a part is listed; those with a hit were picked by preference. About 0.5% of all pairs of compound and target were hits. Unmarked numbers belong to inactive results.

Columns and labels:
Assay in all cases: log2 fold change, soluble protein after heating vs DMSO (PISA); higher = thermal stabilisation; K562 lysate, 10 uM; active = over 0.2 and 3.5 SD of the protein, either way, in both replicates (recomputed)
[1] = compound: C1=CC=C(C=C1)[C@H](COC2=CC3=C(C=C2)NC(=O)N3)NC(=O)C4=CC=CN(C4=O)CC5=CC(=C(C=C5)F)F
Procedure, shortened: (§1)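 Log-two fold change in thermal stability relative to solvent controls is reported from duplicates. For each sample, crude K562 extract from dounce-homogenised pellets in PBS pH 7.4 with 1 mM MgCl2, at 1 mg/mL protein, was treated with 10 μM compound for 30 min. Aliquots heated for 3 min across 48°C-58°C were pooled, brought to 0.5% NP-40 at 4°C and cleared at 21,000xg for 90 min. The supernatant was quantified by TMTpro 16plex LC-MS/MS with channel sums equalised.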

[2] = compound: CC1=C(SC2=C1C(=N[C@H](C3=NN=C(N32)C)CC(=O)N)C4=CC=C(C=C4)Cl)C
Procedure, shortened: as §1

[3] = compound: CC1=C2C(=CC=C1)N=C(N(C2=O)C3=CC=CC=C3C)CN4C=NC5=C(N=CN=C54)N
Procedure, shortened: as §1

[4] = compound: Cc1sc2c(c1C)C(c1ccc(Cl)cc1)=N[C@@H](CC(=O)OC(C)(C)C)c1nnc(C)n1-2
Procedure, shortened: as §1

[5] = compound: c1ccc([C@@H]2C[C@H]2NC2CCNCC2)cc1
Procedure, shortened: as §1

UniProt Q9UPU9, sequence (Q9UPU9 whole entry, looked up): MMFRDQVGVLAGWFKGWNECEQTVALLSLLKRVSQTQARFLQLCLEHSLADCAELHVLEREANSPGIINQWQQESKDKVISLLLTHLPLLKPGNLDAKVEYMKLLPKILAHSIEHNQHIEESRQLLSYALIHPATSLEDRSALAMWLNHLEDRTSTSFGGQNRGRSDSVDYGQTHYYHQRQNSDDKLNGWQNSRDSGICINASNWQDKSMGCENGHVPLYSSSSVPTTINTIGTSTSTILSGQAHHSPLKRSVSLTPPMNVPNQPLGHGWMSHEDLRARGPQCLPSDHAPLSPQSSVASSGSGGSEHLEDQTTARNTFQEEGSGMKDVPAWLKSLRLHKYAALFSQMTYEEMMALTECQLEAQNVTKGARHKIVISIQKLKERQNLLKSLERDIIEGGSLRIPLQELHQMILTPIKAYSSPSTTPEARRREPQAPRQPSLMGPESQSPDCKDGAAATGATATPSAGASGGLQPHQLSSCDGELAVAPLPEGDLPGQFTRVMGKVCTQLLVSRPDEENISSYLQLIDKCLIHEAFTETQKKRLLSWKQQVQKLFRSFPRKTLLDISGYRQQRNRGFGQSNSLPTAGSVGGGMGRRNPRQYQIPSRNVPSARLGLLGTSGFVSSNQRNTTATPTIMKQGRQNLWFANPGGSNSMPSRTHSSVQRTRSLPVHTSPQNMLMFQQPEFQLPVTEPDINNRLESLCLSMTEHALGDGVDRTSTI
UniProt Q99574, sequence (Q99574 whole entry, looked up): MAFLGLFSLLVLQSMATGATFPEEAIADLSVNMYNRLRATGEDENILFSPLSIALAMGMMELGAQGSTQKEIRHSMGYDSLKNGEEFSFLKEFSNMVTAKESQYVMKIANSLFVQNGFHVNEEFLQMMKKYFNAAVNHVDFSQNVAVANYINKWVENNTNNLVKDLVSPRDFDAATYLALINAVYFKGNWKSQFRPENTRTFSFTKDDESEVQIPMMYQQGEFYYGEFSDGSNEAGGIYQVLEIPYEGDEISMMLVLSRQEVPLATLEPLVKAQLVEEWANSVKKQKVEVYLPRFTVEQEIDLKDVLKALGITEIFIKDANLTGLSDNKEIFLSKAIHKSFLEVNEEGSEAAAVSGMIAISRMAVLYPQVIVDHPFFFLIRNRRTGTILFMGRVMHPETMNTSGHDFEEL
UniProt Q92930, sequence (Q92930 whole entry, looked up): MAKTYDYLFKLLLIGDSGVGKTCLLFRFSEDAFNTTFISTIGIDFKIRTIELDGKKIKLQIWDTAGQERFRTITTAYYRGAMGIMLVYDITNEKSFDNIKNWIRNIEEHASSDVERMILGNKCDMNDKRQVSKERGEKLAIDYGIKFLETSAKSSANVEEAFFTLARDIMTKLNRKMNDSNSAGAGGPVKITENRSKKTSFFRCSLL
UniProt Q8TC12, sequence (Q8TC12 whole entry, looked up): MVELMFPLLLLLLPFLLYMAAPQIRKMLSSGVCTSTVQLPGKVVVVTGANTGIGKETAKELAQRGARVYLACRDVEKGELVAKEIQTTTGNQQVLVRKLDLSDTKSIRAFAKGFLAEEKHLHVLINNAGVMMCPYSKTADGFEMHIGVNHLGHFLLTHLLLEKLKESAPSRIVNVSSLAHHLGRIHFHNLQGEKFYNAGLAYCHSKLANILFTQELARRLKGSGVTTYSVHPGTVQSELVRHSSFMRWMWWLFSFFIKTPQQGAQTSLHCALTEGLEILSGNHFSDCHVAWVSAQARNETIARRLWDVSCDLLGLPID
UniProt Q86X10, sequence (Q86X10 whole entry, looked up): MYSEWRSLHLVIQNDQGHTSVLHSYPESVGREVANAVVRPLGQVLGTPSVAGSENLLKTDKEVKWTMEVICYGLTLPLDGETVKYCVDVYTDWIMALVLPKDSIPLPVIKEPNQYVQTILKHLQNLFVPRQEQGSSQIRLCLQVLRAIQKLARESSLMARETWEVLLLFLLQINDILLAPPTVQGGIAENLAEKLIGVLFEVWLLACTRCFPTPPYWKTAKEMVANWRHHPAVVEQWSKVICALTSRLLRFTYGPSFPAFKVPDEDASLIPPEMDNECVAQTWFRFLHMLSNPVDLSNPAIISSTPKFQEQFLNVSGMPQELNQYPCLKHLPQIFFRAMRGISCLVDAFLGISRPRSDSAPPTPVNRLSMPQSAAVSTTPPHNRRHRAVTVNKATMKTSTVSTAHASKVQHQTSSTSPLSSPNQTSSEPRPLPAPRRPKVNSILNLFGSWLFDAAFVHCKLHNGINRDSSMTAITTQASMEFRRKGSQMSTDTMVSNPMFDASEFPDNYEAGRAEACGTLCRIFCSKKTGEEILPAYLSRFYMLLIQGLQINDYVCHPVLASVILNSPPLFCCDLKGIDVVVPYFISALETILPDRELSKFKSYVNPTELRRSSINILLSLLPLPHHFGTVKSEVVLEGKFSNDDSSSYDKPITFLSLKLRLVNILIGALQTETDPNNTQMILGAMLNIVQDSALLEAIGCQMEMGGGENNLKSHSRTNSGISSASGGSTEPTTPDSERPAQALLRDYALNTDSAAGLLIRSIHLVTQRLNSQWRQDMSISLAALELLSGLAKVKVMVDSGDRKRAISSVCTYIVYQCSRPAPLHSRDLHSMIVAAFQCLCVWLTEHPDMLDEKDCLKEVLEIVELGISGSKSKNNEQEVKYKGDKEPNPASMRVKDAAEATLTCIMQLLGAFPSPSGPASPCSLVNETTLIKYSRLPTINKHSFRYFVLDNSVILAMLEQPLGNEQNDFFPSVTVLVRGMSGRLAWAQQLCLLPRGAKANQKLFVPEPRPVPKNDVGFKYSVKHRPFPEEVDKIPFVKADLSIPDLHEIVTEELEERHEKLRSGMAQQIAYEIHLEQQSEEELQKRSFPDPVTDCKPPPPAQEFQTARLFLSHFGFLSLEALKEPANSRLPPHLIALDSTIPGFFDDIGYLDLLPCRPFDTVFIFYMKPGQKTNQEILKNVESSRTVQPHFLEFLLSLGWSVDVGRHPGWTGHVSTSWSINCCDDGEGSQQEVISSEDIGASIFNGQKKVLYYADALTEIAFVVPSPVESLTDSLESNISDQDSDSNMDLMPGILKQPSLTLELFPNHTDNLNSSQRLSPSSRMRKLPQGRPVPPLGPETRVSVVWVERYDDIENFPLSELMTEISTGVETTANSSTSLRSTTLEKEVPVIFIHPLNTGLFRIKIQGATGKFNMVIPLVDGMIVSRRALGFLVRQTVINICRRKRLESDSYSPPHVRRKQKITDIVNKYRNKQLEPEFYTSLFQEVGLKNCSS
UniProt Q96JX3, sequence (Q96JX3 whole entry, looked up): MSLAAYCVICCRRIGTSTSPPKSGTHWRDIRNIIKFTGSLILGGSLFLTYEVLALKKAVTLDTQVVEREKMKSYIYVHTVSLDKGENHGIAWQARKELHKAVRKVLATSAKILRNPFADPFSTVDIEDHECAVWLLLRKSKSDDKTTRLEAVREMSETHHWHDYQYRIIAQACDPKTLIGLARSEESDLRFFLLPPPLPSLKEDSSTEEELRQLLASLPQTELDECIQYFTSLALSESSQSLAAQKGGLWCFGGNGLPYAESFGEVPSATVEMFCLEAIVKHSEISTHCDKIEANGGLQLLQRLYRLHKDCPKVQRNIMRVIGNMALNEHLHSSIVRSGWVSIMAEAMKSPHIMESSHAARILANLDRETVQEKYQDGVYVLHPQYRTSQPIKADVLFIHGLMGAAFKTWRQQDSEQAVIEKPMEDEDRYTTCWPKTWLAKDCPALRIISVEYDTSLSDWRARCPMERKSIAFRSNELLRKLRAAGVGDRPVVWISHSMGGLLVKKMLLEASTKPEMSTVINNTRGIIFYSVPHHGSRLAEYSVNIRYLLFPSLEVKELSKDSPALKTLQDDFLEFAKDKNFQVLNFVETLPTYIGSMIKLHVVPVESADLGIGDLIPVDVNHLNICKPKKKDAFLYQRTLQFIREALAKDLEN
UniProt P51812, sequence (P51812 whole entry, looked up): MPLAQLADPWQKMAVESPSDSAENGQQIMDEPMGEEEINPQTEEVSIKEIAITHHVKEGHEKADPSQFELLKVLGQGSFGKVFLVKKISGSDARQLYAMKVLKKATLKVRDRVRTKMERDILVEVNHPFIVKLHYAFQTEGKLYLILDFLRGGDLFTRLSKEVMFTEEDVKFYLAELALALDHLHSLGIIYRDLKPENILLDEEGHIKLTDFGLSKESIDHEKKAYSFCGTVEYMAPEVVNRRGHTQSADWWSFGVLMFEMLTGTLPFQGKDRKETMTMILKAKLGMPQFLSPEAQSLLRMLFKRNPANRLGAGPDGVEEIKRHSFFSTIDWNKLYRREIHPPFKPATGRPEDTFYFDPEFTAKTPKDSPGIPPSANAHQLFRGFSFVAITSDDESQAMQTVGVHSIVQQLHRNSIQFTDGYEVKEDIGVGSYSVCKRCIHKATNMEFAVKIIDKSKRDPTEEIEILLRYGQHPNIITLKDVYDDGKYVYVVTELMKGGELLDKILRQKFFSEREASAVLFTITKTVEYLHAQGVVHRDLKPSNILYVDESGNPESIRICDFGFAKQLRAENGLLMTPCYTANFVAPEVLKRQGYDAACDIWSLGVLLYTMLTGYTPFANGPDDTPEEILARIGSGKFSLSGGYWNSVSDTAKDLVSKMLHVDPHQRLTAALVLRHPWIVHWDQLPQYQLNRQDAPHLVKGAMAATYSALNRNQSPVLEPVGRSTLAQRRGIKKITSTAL
UniProt Q9BTD8, sequence (Q9BTD8 whole entry, looked up): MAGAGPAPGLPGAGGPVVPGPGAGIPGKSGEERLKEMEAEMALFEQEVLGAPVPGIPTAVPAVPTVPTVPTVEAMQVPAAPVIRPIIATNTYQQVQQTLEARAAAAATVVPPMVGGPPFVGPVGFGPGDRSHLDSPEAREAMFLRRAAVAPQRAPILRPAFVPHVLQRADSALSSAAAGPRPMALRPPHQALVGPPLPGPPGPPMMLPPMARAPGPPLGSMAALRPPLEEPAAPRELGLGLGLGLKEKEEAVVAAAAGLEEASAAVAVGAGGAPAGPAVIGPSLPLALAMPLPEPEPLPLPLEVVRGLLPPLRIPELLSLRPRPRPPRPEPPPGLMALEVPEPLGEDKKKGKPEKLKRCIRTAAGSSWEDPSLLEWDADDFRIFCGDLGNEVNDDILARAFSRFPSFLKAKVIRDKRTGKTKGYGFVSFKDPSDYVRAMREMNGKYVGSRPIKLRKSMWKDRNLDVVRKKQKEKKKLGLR

Row | Target | log2 fold change [1] | log2 fold change [2] | log2 fold change [3] | log2 fold change [4] | log2 fold change [5]
1 | RIPK1 (UniProt Q13546) | -0.019 | -0.015 | -0.009 | -0.04 | -0.021
2 | RNF168 (UniProt Q8IYW5) | -0.008 | -0.052 | 0.017 | 0.061 | -0.068
3 | SESN2 (UniProt P58004) | -0.074 | 0.01 | -0.025 | -0.004 | -0.01
4 | SAMD4A (UniProt Q9UPU9) | 0.114 | 0.086 | -0.01 | -0.079 | -0.03
5 | RPL28 (UniProt P46779) | 0.042 | -0.02 | 0.001 | -0.008 | 0.041
6 | RAB8B (UniProt Q92930) | -0.067 | 0.013 | -0.041 | -0.012 | 0.146
7 | RALA (UniProt P11233) | -0.013 | 0.071 | -0.008 | -0.004 | -0.225
8 | RARS (UniProt P54136) | -0.014 | 0.038 | 0.024 | 0.028 | 0.091
9 | RALGAPA1 isoform 6 (UniProt Q6GYQ0) | -0.041 | -0.072 | 0.006 | -0.063 | -0.178
10 | RBM45 (UniProt Q8IUH3) | – | – | – | – | -0.026
11 | RBM42 (UniProt Q9BTD8) | -0.014 | -0.003 | 0.107 | 0.103 | -0.006
12 | RABL3 (UniProt Q5HYI8) | -0.044 | -0.021 | 0.004 | 0.017 | 0.03
13 | RAD54L (UniProt Q92698) | -0.013 | -0.031 | – | -0.299 | -1.06 (active)
14 | RYR1 (UniProt P21817) | -0.011 | -0.028 | – | -0.093 | -0.055
15 | SERAC1 (UniProt Q96JX3) | -0.122 | 0.145 | – | 0.11 | 0.065
16 | RALGAPB isoform 3 (UniProt Q86X10) | 0.107 | 0.05 | – | 0.189 | 0.153
17 | SCNM1 (UniProt Q9BWG6) | – | – | – | -0.332 | 0.014
18 | RNF24 isoform 2 (UniProt Q9Y225) | -0.219 | 0.037 | – | – | -0.115
19 | RNASEL (UniProt Q05823) | 0.047 | -0.041 | 0.068 | -0.004 | 0.046
20 | RBM22 (UniProt Q9NW64) | -0.073 | 0.012 | 0.036 | 0.072 | 0
21 | RPS6KA3 (UniProt P51812) | -0.049 | -0.031 | -0.008 | 0.009 | -0.061

Row | Target | log2 fold change [1] | log2 fold change [2] | log2 fold change [3] | log2 fold change [4] | log2 fold change [5]
22 | S100A6 (UniProt P06703) | – | – | -0.084 | -0.1 | 0.104
23 | QSER1, A0A3B3IRW6 | – | – | 0.047 | -0.027 | –
24 | RAP1B (UniProt P61224) | 0.006 | -0.023 | 0.032 | 0.055 | 0.02
25 | RNF181 (UniProt Q9P0P0) | 0.03 | -0.145 | -0.031 | 0.022 | 0.066
26 | RNPC3 (UniProt Q96LT9) | – | – | – | -0.029 | -0.034
27 | SERPINI1 (UniProt Q99574) | 0.067 | -0.033 | 0.031 | -0.011 | -0.021
28 | RPS6KA5 (UniProt O75582) | – | – | -0.084 | -0.024 | -0.017
29 | RUFY2 isoform 1 (UniProt Q8WXA3) | -0.28 | -0.106 | -0.087 | – | -0.111
30 | RDH11 (UniProt Q8TC12) | – | – | 0.064 | 0.069 | -0.085
31 | SATB2 (UniProt Q9UPW6) | – | – | -0.019 | 0.021 | -0.045
32 | RNASEH1 (UniProt O60930) | – | – | – | – | 0.11
33 | RXRA (UniProt P19793) | – | – | – | 0.167 | -0.149
34 | RNF2 (UniProt Q99496) | – | – | 0.03 | -0.091 | 0.343
35 | RMI2 (UniProt Q96E14) | – | – | -0.18 | 0.079 | –
36 | RPS4X (UniProt P62701) | 0.02 | 0.029 | -0.009 | 0.044 | 0.066
37 | RHOU (UniProt Q7L0Q8) | – | – | 0.065 | -0.1 | -0.015
38 | SEMA4G isoform 2 (UniProt Q9NTN9) | – | – | 0.105 | 0.021 | 0.066
39 | RHBDD1 (UniProt Q8TEB9) | -0.032 | 0.058 | -0.117 | – | 0.039
40 | SEC16A isoform 3 (UniProt O15027) | – | – | – | -0.006 | –
41 | RNF17 (UniProt Q9BXT8) | -0.241 | 1 (active) | – | 0.129 | 0.451
42 | RETREG2 (UniProt Q8NC44) | -0.095 | 0.016 | 0.084 | – | 0.004
